Compound activity deposited in PubChem BioAssay by National Center for Advancing Translational Sciences (NCATS).
LDHA block: qHTS assay for inhibitors of human lactate dehydrogenase; L-lactate dehydrogenase A chain (Homo sapiens), P00338; purified LDHA, NADH/diaphorase-resazurin fluorescence; stronger effect = lower value; activity change, % (values are at about 110 or 230 µM); 480,000 tested, 0.15% active; AID 1347041, 2019; in the data active = activity change below about -30%; inconclusive = mostly about -25% to -30%
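Human LDH5 (2 nM) was incubated with 0.06 mM NADH and 0.2 mM pyruvate for 5 min at room temperature in Tris pH 7.4. Remaining NADH was coupled through diaphorase/resazurin, and resorufin fluorescence was read at 0 and 20 min.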
Akt phos inh: HTS Assay for Inhibitors of Akt Phophorylation: Primary Screen; Neuro2A IGF-stimulated pAkt S473 HTRF, 20 min; stronger effect = lower value; activity change, % for hits at 50 µM; 360,000 tested, 0.32% active; AID 651550, 2012; in the data active = activity change below about -80%; inconclusive = mostly about -51% to -80%
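Single-point screen (50 µM final compound) in Neuro2A cells stimulated 20 min with 6 nM IGF at 37 deg C. After lysis, Ser473-phosphorylated Akt read by HTRF (ex 330 nm, em 615/665 nm) as the 665/615 ratio.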
D3 ag: qHTS of D3 Dopamine Receptor Agonist: qHTS; D(3) dopamine receptor (Homo sapiens), P35462; D3R DiscoveRx beta-arrestin cells, luminescence, 90 min; max activation, %; 410,000 tested, 0.58% active; AID 652048, 2013; in the data active = max activation above about 30%
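Agonist mode: compounds and dopamine controls were applied to plated cells for 90 min at 37 degrees C after an overnight attachment at 1500 cells/well. Luminescent read-out followed 30 - 60 minutes at room temperature with DiscoveRx detection reagent.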
RGS4 inhibitor: Inhibitors of Regulator of G Protein Signaling (RGS) 4: qHTS. Regulator of G-protein signaling 4 (Homo sapiens), P49798. 390,000 tested, 0.039% active. AID 504845, 2011. Potency, µM (highest dose often 114 µM), usual class: inhibitors. Transcreener GDP fluorescence polarization, RGS4-accelerated GTP hydrolysis; active = well fitted inhibition curve with a large enough effect; inconclusive = small, poorly fitted or top-dose-only effect; inactive = no such curve, though single readings can be large or run the other way; also: nearly all actives have a fitted effect of over 75% in size
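MLSMR compounds (23 nl, pin-transferred) preincubated 10 min at room temperature with a 500nM (2x) first reagent, then RGS4 at 900nM (2x) plus Transcreener GDP mix added; fluorescence polarization (620/688 nm) read before and after 90 min at 30 °C.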
PI4K2A block: qHTS for small molecular inhibitors of PI4K2A. AID 1346378, 2018. purified PI4K2A, ADP-Glo luminescence, 1 h; stronger effect = lower value. activity change, negative = inhibition, % at 76.9 µM. 420,000 tested, 0.13% active. Phosphatidylinositol 4-kinase type 2-alpha (Homo sapiens), Q9BTU6; in the data active = activity change below about -50%; inconclusive = mostly about -30% to -49%
Target sequence (Q9BTU6 whole entry, looked up): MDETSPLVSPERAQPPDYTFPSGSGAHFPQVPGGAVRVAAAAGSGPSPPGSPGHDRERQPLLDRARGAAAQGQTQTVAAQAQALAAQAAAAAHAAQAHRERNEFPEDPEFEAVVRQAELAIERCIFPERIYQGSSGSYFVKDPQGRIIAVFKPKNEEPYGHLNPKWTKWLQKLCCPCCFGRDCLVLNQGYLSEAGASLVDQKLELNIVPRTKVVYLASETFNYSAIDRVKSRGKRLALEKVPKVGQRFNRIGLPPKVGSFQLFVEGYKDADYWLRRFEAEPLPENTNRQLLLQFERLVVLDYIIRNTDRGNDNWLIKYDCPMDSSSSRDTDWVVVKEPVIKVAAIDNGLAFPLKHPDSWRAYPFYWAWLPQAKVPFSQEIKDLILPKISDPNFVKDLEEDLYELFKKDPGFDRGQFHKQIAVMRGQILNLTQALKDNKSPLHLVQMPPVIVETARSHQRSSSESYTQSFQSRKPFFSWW
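Compounds are screened against recombinant PI4K2A using PI as substrate and ATP, the latter dispensed at 300 microM. Reactions run one hour at ambient temperature before ADP-Glo detection; full inhibition defined by wells lacking enzyme.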
DRD3 antagonist: qHTS of D3 Dopamine Receptor Antagonist: qHTS. D(3) dopamine receptor (Homo sapiens), P35462. D3R cells, DiscoveRx beta-arrestin luminescence, antagonist mode; stronger effect = lower value. max response, negative = inhibition, %. 360,000 tested, 2.5% active; in the data active = max response below about -50%; inconclusive = no clear call, values can overlap the other calls
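Cells expressing the human receptor were seeded at 1500 cells/well, incubated overnight at 37 degrees C in 5% CO2, then exposed to library compounds with dopamine controls for 90 minutes at 37 degrees C before luminescent detection.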
Numbers stand for hits; – = inactive; ? = inconclusive; · = not tested or not shown; ! = not active in a repeat; [ ] = remark or other dose. This is a sample that favours compounds with a hit; in the whole collection about 2.8% have one here.

SMILES | LDHA block | Akt phos inh | D3 ag | RGS4 inhibitor | PI4K2A block | DRD3 antagonist
N#Cc1nc(-c2ccc(S(=O)(=O)N3CCOCC3)cc2)oc1N1CCCCCC1 | – | · | · | · | · | ·
CN(C)C1(CNC(=O)Cc2cccs2)CCCCC1 | – | · | · | · | · | ·
COc1ccc(C(CNC(=O)COc2ccc(Br)cc2F)N2CCCC2)cc1 (stereo not drawn) | – | – | – | – | – | -76
COC(=O)CSc1nc(N2CCOCC2)c2c(c1C#N)CC(C)(C)N(C)C2 | – | – | – | – | – | -53.2
Cc1cc(C)nc(SCCCNCc2ccccc2)n1 | – | – | – | – | – | -67.3
Cc1cc(C)c(NC(=O)COC(=O)c2cccc3c2C(=O)c2ccccc2C3=O)c(C)c1 | – | – | 32 | – | – | –
O=C(OC1CC2CC1[C@H]1CCCCN1C2=O)N1CCN(S(=O)(=O)c2ccccc2)CC1 (stereo partly drawn) | – | – | – | · | – | -53.2
Cc1cc(C(C)(C)C)ccc1OCCn1ccnc1 | – | – | – | – | – | -64
COc1ccccc1-c1cc(C(=O)Nc2ccc(C)cc2)no1 | – | · | · | · | · | ·
CCCc1nnc(NC(=O)CCC(=O)N2CCN(CCOc3ccc(C)cc3)CC2)s1 | – | – | 70 | – | – | –
Cn1c(=O)c2c(ncn2CC(=O)NCCc2ccc(F)cc2)n(C)c1=O | – | · | · | · | · | ·
CCN(CC)C(=O)c1cccc(NC(=O)c2cc(C3CC3)nc3ccccc23)c1 | – | · | · | · | · | ·
O=C(CCc1ncc(-c2ccccc2F)o1)Nc1ccc(F)cc1Cl | – | · | · | · | · | ·
COc1ccccc1Nc1nc(-c2ccc3c(c2)CCC(=O)N3)cs1 | -31 | · | · | · | · | ·
C/C(=N\NC(=O)C1CC1c1ccc(C(C)(C)C)cc1)c1ccc(Cl)cc1 (stereo not drawn) | – | · | · | · | · | ·
C[C@H](O)[C@@H]1CN2CCc3c([nH]c4ccccc34)[C@@H]2C[C@@H]1N(C)C(=O)NC1CCCCC1 | – | – | – | · | – | -58.0
O=C(O)c1ccc(COc2ccc3ccccc3c2C=Nc2ccc(N3CCOCC3)cc2)cc1 | – | · | · | · | · | ·
CCCCc1ccc(Nc2ncnc3c2cnn3-c2ccc(OC)cc2)cc1 | – | · | · | · | · | ·
CC1CCCN(CCS(=O)(=O)c2ccccc2)C1 (stereo not drawn) | – | – | – | – | – | –
CCOC(=O)C1CCCN(CCC(=O)Nc2cc(C)ccc2C)C1 (stereo not drawn) | – | – | – | – | – | ?
CSc1ccc(C(=O)C2CCCN(C(=O)Cc3nonc3C)C2)cc1 (stereo not drawn) | – | – | – | – | – | -84
O=C(CSc1nc2nc[nH]c2c(=O)[nH]1)c1ccc(Br)cc1 | – | · | · | · | · | ·
CCN(CC)CCNC(=O)C1c2cc(OC)c(OC)cc2C(=O)N(C)C1c1cccs1 (stereo not drawn) | – | – | – | – | – | -98
Cc1cccc(-c2cc(C(=O)Nc3sc(C)c(C)c3C(N)=O)c3ccccc3n2)c1 | – | – | – | – | – | –
O=[N+]([O-])c1ccc(N=Nc2ncc[nH]2)cc1 | – | – | – | – | – | -111.0
SMILES | LDHA block | Akt phos inh | D3 ag | RGS4 inhibitor | PI4K2A block | DRD3 antagonist
CCOC(=O)C1=C(C)N(c2ccc(OC)cc2)C(=O)/C1=C\c1ccc(O)c(OCC)c1 | – | – | – | ? | – | –
O=C(C1CCN(S(=O)(=O)N2CCOCC2)CC1)N1CCc2ccccc21 | – | · | – | – | – | –
COc1cccc(CN2CCN(C3CCN(c4ccccc4F)CC3)CC2CCO)c1 (stereo not drawn) | – | – | – | – | – | -110
N#Cc1ccc(N)c(Br)c1 | – | · | · | · | · | ·
COc1ccc2oc(-c3ccc(C)c(NC(=O)C(C)C)c3)nc2c1 | – | · | · | · | · | ·
COc1ccc(CN2CCN(S(=O)(=O)c3ccccc3)CC2)c(OC)c1 | – | – | – | – | – | -70
CCCCn1c(=O)[nH]c(=O)c2c1nc(CN1C(=O)c3ccccc3S1(=O)=O)n2CCC | – | – | – | – | – | –
CCCCNc1c(-c2ccc(SC3CCCCC3)cc2)nc2ccccn12 | – | – | 71.9! | – | – | –
O=C(Nc1ccc2ccccc2c1)Nc1nnc(-c2ccncc2)o1 | – | · | · | · | · | ·
Fc1ccccc1-c1nnc(SCc2coc(-c3cccs3)n2)n1C1CC1 | – | · | · | · | · | ·
O=c1n(Cc2ccc([N+](=O)[O-])cc2)c2ccccc2c2nc(-c3ccccc3)nn12 | – | · | 52.5 | – | – | ·
